# The whole screen tested about 220,000 compounds, of which about 2,400 (1.1%) were called active. Inconclusive results (about 7%) are left out. The list comes from a sample in which actives are over-represented; it also holds similar structures and randomly drawn compounds. A number with no mark means an inactive call. Calls come from the whole dose curve; as a rule, active = well fitted inhibition curve with a large enough effect; inconclusive = small, poorly fitted or top-dose-only effect, or effect the other way; inactive = no such curve, though single readings can be large or run the other way.
# Assay: qHTS Multiplex Assay to Identify Dual Action Probes in a Cell Model of Huntington: Aggregate Formation (GFP); note: nearly all actives have a fitted effect of over 60% in size
# Conditions: PC12 HttQ103-GFP aggregates, Acumen cytometry, 40 h; series mostly up to 9.22 µM; activity change, negative = inhibition: at the top concentration
# Text: NIH Chemical Genomics Center [NCGC]
# NIH Molecular Libraries Probe Production centers Network [MLPCN]
# Assay Submitter (PI): Wei Zheng
# Huntington's disease is a neurodegenerative disorder caused by a trinucleotide repeat expansion in Exon 1 of the Huntingtin gene. The CAG trinucleotide encodes glutamine and polyglutamine expansions cause cell death in selective areas of the brain. Huntington polyglutamine repeats have the tendency to form aggregates which are observable in later stages of the disease. The exact nature of the aggregates, whether toxic, protective, or insignificant, is unclear.
# A stable PC12 cell line containing a gene fusion of Exon 1 of the Huntingtin gene linked to GFP under the control of the inducible ecdysone promoter were used as the cell-based model of Huntington Disease for high throughput screening. Exon 1 of the Huntingtin gene contained an expansion of 103 polyglutamines (Q103) which, when expressed, caused cell death and distinct, bright GFP aggregates. The amount of cell death and the size and intensity of GFP aggregates increased over time and induction level. The cell death were quantified with a measurement of ATP content in the cells. A maximal 40-50% of cell death was observed when the Huntington gene was induced in this cell line.
# We optimized this assay in a homogeneous 1536 well format. A quantitative high throughput screen (qHTS) was conducted on the PC12 cells which were induced to express the toxic fusion construct. Small molecules which reduced aggregate formation were identified bu using a laser scanning cytometer calibrated to detect the aggregates in cell lysates.
# PC12 cells stably containing a construct with an ecdysone inducible promoter expressing GFP fused to the exon 1 of HTTQ103 (Huntington protein which containing a 103 ployglutamine expansion) were used.
# NCGC Assay Protocol Summary:
# Sequence, Parameter, Description
# 1, Reagent, 5 uL 1500 cells/well 1536 TC treated White clear bottom plate
# 2, Compound, 23 nL Tebufenozide inducer (100 nM final) to all columns
# 3, Compound, 23 nL 40 uM to 0.5 nM Libraries
# 5, Reagent, 5 ul ATPLite cell death assay reagent
# 6, Detector, Aggregate quantitation by Acumen Explorer
# Media consisted of phenol red free DMEM + 5% equine serum (Hyclone # SH30072.03 ), 5% supplemented Bovine Calf Serum (Hyclone # SH30074.03 ), 1x pen/strep, no G418
# Acumen Explorer was used to quantitate GFP aggregates using the following criteria: […] laser excitation, 500-530 nm emission, the PMT was set at a voltage of 450 volts, and objects ranging in size of […] in size having a signal of 6 STDEV above background were collected.
# Control columns: 1 = DMSO, 2= 2 uM teb dilns (1:1), 4 = 100 nM Teb inducer. Sample columns received 100 nM Teb.
# % is set by controls: 0 for no effect and ±100 for the full control effect.
SMILES,"activity change, negative = inhibition",Potency
O=C(Nc1cc(Cl)cc(Cl)c1)C(NCCCO)c1ccccc1 (configuration not stated),2.63% [at 46.1 µM],
Brc1ccc(-c2nn[nH]n2)cc1,11.1%,
c1ccc(Nc2nc(N3CCOCC3)c3ccccc3n2)cc1,,12.6 µM (active)
COC(=O)c1sccc1NN1C(=O)c2ccccc2C1=O,-15.1%,
COc1cccc(OC)c1CN(C)C(=O)c1cnccc1C(F)(F)F,0.946%,
CCOC(=O)N1CCN(C(=O)c2ccc3c(c2)N(Cc2ccc(C)cc2)CCS3)CC1,,11.2 µM (active)
O=C(O)CSCC(=O)Nc1cccc(C(F)(F)F)c1,13.9% [at 46.1 µM],
CC(=O)c1ccc(NC(=S)NC(=O)CC(C)C)cc1,-8.99% [at 46.1 µM],
O=C(Nc1cccc(C(F)(F)F)c1)c1cnccn1,-11%,
CC(/C=C/c1ccco1)=N/NC(=O)C1COc2ccccc2O1 (configuration not stated),4.37%,
Brc1ccc(C2=CC(c3ccco3)n3ncnc3N2)cc1 (configuration not stated),-24.3% [at 46.1 µM],
COC(=O)[C@@H]1CC2=CC(=O)CC[C@]2(C)[C@@]23O[C@@H]2C[C@@]2(C)[C@@H](CC[C@@]24CCC(=O)O4)[C@H]13,7.77% [at 46.1 µM],
CCOc1cccc(C(=O)Nc2cccnc2)c1,9.21% [at 46.1 µM],
CC(=O)c1cccc(NC(=O)Nc2ccc(C)cc2)c1,-23.6% [at 46.1 µM],
Oc1ccc(Br)cc1C=Nc1ccc2[nH]ncc2c1,-6.74% [at 46.1 µM],
O=C(CNC(=O)C(c1ccccc1)c1ccccc1)N/N=C\c1ccc2c(c1)OCO2,5.61% [at 46.1 µM],
Cc1ccc(S(=O)(=O)N2CCN(C(=O)COC(=O)c3c(C)noc3C)CC2)c(C)c1,-9.73%,
C/C(=N\NC(=O)Cc1ccc(F)cc1)c1ccc(F)cc1,-15.3% [at 46.1 µM],
Cc1onc(-c2ccccc2)c1C(=O)N1CCOCC1,-8.31% [at 46.1 µM],
Nn1c(SCc2ccccc2)nnc1C1CCCCC1,8.02%,
CC(C)(C)c1cc(C(=O)N/N=C/c2ccc([N+](=O)[O-])s2)n[nH]1,6.94%,
COCc1cc(=O)[nH]c(SC)n1,-34.4%,
O=C1N(c2ccccc2)C(=Nc2ccccc2)SC12CC2,-12.3%,

SMILES,"activity change, negative = inhibition",Potency
Cc1cccc(C)c1NC(=O)NC1=CCCN1C,-4.99% [at 46.1 µM],
Clc1ccc2c(c1)C1=C(C(c3ccncc3)O2)C(c2ccc(Br)cc2)n2ncnc2N1 (configuration not stated),,12.6 µM (active)
CCN(CCNC(=O)C1=C(C)C(=O)OC12CCC(C)CC2)c1ccccc1 (configuration not stated),-10.9%,
CCCC(=O)Nc1nnc(-c2ccccc2)o1,-9.12%,
Cc1cc(C(=O)CSc2nc(N)cc(=O)[nH]2)c(C)n1Cc1ccco1,0.897%,
NC(=O)c1ccc(NC(=O)COC(=O)c2ccc([N+](=O)[O-])cc2)cc1,13.2%,
Cn1c(=O)c(=O)n(C)c2cc(S(=O)(=O)NCCN3CCN(c4ccccc4F)CC3)ccc21,-1.75%,
CCCCNc1nc2c(c(=O)[nH]c(=O)n2C)n1CCOc1ccccc1,15.4% [at 46.1 µM],
CC(=O)NC(=S)Nc1ccc(NC(=O)c2cccnc2)cc1,-4.87%,
O=C(Nc1cccc(C(F)(F)F)c1)c1cc(Br)cc(Br)c1O,,5.01 µM (active)
CCOc1cc(N2CCOCC2)c(OCC)cc1NC(=O)COc1cccc2cccnc12,,3.55 µM (active)
O=C(CSc1nc(-c2ccco2)cc(C(F)(F)F)n1)N1CCc2ccccc2C1,9.77% [at 46.1 µM],
O=c1[nH]c(N2CCN(Cc3ccc4c(c3)OCO4)CC2)nc2c1CCCC2,7.27% [at 46.1 µM],
O=C(Cc1c(F)cccc1Cl)Nc1ccc(-n2cnnn2)cc1,-5.01% [at 46.1 µM],
Cc1[nH]c2ccccc2c1C(=O)COC(=O)C(C)C,3.18% [at 46.1 µM],
COc1ccccc1N(C)S(=O)(=O)c1ccc(C(=O)NC2CCCCCC2)cc1,21.4%,
O=C(NCCN1CCOCC1)c1ccc2c(c1)N(Cc1ccc(Cl)cc1)CCS2,-10.9%,
CCOC(=O)CSc1nnc(NC(=O)c2cccc(S(=O)(=O)N3CCCC3)c2)s1,,1 µM (active)
O=C(CN1C(=O)c2cccc3cccc(c23)C1=O)N1CCCCC1,-4.79% [at 46.1 µM],
O=C(Nc1ccc(Cl)cc1)Nc1ccc(C(=O)N2CCOCC2)cc1,-21.5%,
O=C(c1ccccc1-c1ccccc1)N1CCOCC1,1.58% [at 46.1 µM],
Cc1nc(CNS(=O)(=O)c2ccc(Oc3ccccc3)cc2)cs1,,10 µM (active)
O=C(Nc1cn(-c2ccccc2)nc1-c1ccccc1)c1ccccc1,-21% [at 46.1 µM],

SMILES,"activity change, negative = inhibition",Potency
COc1ccc(OC)c(C(=O)CSc2nnc(-c3cccs3)o2)c1,-1.52% [at 46.1 µM],
Oc1ccccc1N1CCN(c2ncnc3sc(-c4ccccc4)cc23)CC1,5.69%,
N#Cc1ccc(C(=O)Nc2nc(-c3cccs3)c(C(=O)C(F)(F)F)s2)cc1,,2.82 µM (active)
CCc1ccc(S(=O)(=O)NCC(O)COc2ccc(OC)cc2)cc1 (configuration not stated),-7.53%,
CCOC(=O)N1CCN(C(=O)c2ccc(S(=O)(=O)c3ccc(C)cc3)c(NC(C)=O)c2)CC1,10.1% [at 46.1 µM],
COc1ccc(-n2c(C)cc(C(=O)CSc3nnc(-c4cccs4)o3)c2C)cc1,,7.94 µM (active)
O=C(Nc1cccc(Cl)c1)Nc1ccccc1NS(=O)(=O)c1cccs1,,11.2 µM (active)
O=[N+]([O-])C(=c1ccc2c(c1)N1C3=C(CCCC3)CC3CCCCC31N=2)[N+](=O)[O-] (configuration not stated),-2.2%,
COc1ccc(Cc2nnc(N/N=C/c3ccccc3O)[nH]c2=O)cc1OC,,1.26 µM (active)
Cc1nc(CNS(=O)(=O)c2cccnc2)cs1,12.4% [at 46.1 µM],
CCOC(=O)C1=C(N)N2C(=O)C(C)SC2=C(C(=O)OCC)C1c1cc(OC)c(OC)c(OC)c1 (configuration not stated),-22.1%,
CC(=O)Nc1nc(C)c(-c2csc(Nc3ccc(S(N)(=O)=O)cc3)n2)s1,-10.9%,
COC(=O)c1sc2ncccc2c1OCc1ccc(Cl)cc1Cl,-3.42% [at 46.1 µM],
O=C(Nc1ccc(N2CCN(C(=O)c3ccccc3)CC2)c(Cl)c1)c1cccnc1,,22.4 µM (active)
Cc1nc(SCC(=O)N2CC(=O)Nc3ccccc32)c2c(C)c(C)sc2n1,4.03% [at 46.1 µM],
CC(C)n1cnc2c(Nc3cccc(Cl)c3)nc(N(CCO)CCCO)nc21,10.2%,
CCN(CC)S(=O)(=O)c1ccc(N(C)CCc2ccc(OC)c(OC)c2)nc1,-4.47% [at 46.1 µM],
c1ccc2sc(NN=C3CCCC3)nc2c1,-14.7% [at 46.1 µM],
Cc1nc2ccccc2c(C)c1C(=O)c1ccc(F)cc1,,7.94 µM (active)
CC(=O)c1sc(NC(=O)c2ccc(C)cc2)nc1C,8.67% [at 46.1 µM],
COc1ccc(CS(=O)/C(Cl)=C(/Cl)C(=O)Nc2ccc(OC)nc2)cc1 (configuration not stated),,5.01 µM (active)
O=C(NC(=O)c1ccccc1N1CCCCC1)Nc1ccc(Br)cc1,18.1%,
CC1CCCCN1S(=O)(=O)c1ccc(C(=O)Nc2nnc(-c3cccs3)o2)cc1 (configuration not stated),,11.2 µM (active)

SMILES,"activity change, negative = inhibition",Potency
CCOC(=O)C1C(c2ccc(OC)c(OC)c2)c2c([nH][nH]c2=O)CC1(C)O (configuration not stated),-8.41%,
C=C(C)CNC(=S)Nc1ccc(S(=O)(=O)Nc2cnc3ccccc3n2)cc1,0%,
Cn1nc(C(F)(F)F)c(C(=O)Nc2cccc(C(F)(F)F)c2)c1SCc1ccc(Cl)cc1,,12.6 µM (active)
COc1ccc(Nc2nc(-c3ccccc3)cs2)cc1,15.7% [at 46.1 µM],
Cc1cccc(NC(=O)c2sc3nc4c(c(-c5ccco5)c3c2N)CCC4)c1,-5.16% [at 46.1 µM],
COC(=O)c1cc(S(=O)(=O)N2CCC(C(N)=O)CC2)oc1C,-8.18%,
O=C(CC(c1ccccc1)c1cc(Cl)ccc1O)NCCN1CCOCC1 (configuration not stated),-16.4%,
Cn1nnc(NC(=O)CSc2ncn[nH]2)n1,-1.4% [at 46.1 µM],
O=C(O)CCC(=O)Nc1nc2ccc([N+](=O)[O-])cc2s1,-9.22% [at 46.1 µM],
CC(CNS(=O)(=O)c1ccc(Br)cc1)CN(C)C (configuration not stated),-16.9%,
COC(=O)C1=C(C)Nc2ncnn2C1c1cccnc1 (configuration not stated),-8.05% [at 46.1 µM],
CC(=O)NC(CC(=O)Nc1nccs1)c1ccccc1 (configuration not stated),1.89%,
O=C(NCC1CCCO1)c1ccccc1-c1nc(-c2ccccc2Cl)no1 (configuration not stated),0.943%,
Clc1ncn(CCOc2ccccc2)c1Cl,-7.07%,
O=C(OCc1ccccc1)c1ccc(O)cc1,6.43% [at 46.1 µM],
Cc1ccc(C(=O)Nc2nnc(-c3cccs3)s2)cc1C,0.134% [at 46.1 µM],
COCCN1C2=C(COC(C)(C)C2)C(=S)NC1c1ccccc1 (configuration not stated),23.8%,
O=C(/C=C/Nc1ccc(S(=O)(=O)Nc2cnc3ccccc3n2)cc1)c1cccnc1,-17.6%,
COc1ccc(/C=C/c2nnc(NC(=O)C(C)C)s2)cc1,3.19%,
COC(=O)c1cc(NC(=O)c2cccnc2)ccc1N1CCOCC1,1.39%,
CN(NC(=O)c1ccccc1F)c1nc(C(F)(F)F)nc2ccccc12,-0.998% [at 46.1 µM],
O=C(Nc1nnc(COc2ccccc2)s1)Nc1ccccc1F,-6.11%,
O=C(CNCc1cccs1)Nc1cc(S(=O)(=O)N2CCCC2)ccc1Cl,10.3%,

SMILES,"activity change, negative = inhibition",Potency
NS(=O)(=O)c1ccc(Nc2nc(-c3ccccc3)cs2)cc1,,11.2 µM (active)
O=C(NNS(=O)(=O)c1ccccc1)c1cnn(-c2ccc(Cl)cc2)c1C(F)(F)F,3.68%,
O=C(Cc1ccc2c(c1)CCCC2)Nc1ccccc1Cl,-12.7% [at 46.1 µM],
O=C(Nc1ccncc1)c1c(F)cccc1F,,12.6 µM (active)
CC(O)COc1ccccc1 (configuration not stated),-7.24% [at 46.1 µM],
Cc1nc(SCC(=O)N2CCc3ccccc3C2)c2c(C)c(C)sc2n1,,14.1 µM (active)
COc1ccc(NS(=O)(=O)c2ccc(NC(=S)NC(=O)CC(C)C)cc2)cc1,,22.4 µM (active)
OCC(CO)(CO)NCc1ccc(-c2ccccc2)cc1,,11.2 µM (active)
CN1CCN(c2nc(Nc3ccc(O)cc3)nc3ccccc23)CC1,-3.21% [at 46.1 µM],
COC(=O)c1ccc(NC(=O)c2ccccc2NS(=O)(=O)c2ccccc2)cc1,,11.2 µM (active)
Cc1cccc(NC(=O)CSc2nnc(CCNC(=O)OC(C)(C)C)o2)c1C,-7.25%,
C=CCNC(=S)NNC(=O)c1cc(Cl)ccc1OC,2.51%,
CC1=CC(C)(C)NC(=S)N1NC(=O)c1ccccc1Cl,-29.3%,
COC(=O)C(C)Sc1nc2c(c(=O)n(C)c(=O)n2C)n1Cc1cccc(C)c1 (configuration not stated),,28.2 µM (active)
COc1ccc(CCN2C(=O)CC(N3CCC(C(N)=O)CC3)C2=O)cc1OC (configuration not stated),10.9%,
O=C(CSc1n[nH]c(-c2cccnc2)n1)Nc1ccnc2ccccc12,-14.5% [at 46.1 µM],
CN(C)C(=O)c1coc2nc3ccccc3nc12,8.88%,
O=C(CC(O)(C(F)(F)F)C(F)(F)F)Nc1ccc(Cl)c(Cl)c1,,5.01 µM (active)
O=c1c2ccccc2nc2n1C(CSc1ccc(Cl)cc1)CN2 (configuration not stated),9.06% [at 46.1 µM],
O=C(C[n+]1cc(-c2ccc(Cl)c(Cl)c2)n2c1CCC2)c1cccs1,0.87%,

# From PubChem BioAssay AID1688 (National Center for Advancing Translational Sciences (NCATS), 2009)
